From the supplement of paper PMC12669032

How the values were obtained:
Test in all cases: growth AUC relative to DMSO control (median of replicates) (fraction); higher = more growth (less inhibition), active = hit call of the paper
Settings in all cases: 20 µM; 24 h;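 active = AUC reduced over 20% with Padj below 0.05 in at least 2 of 3 replicates; inactive = otherwise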
[1] = tested on: Coprococcus comes
How it was run: (§1)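 Gut bacteria were grown singly in mGAM at 37 °C without oxygen, from OD600 0.05, alongside 20 µM compound in 1% DMSO, and OD600 was read each hour for 24 h. Area under the growth curve was normalised to the median of solvent-only wells per plate, or to row and column medians on the industrial chemical plate. The minimum OD was set to 0 beforehand, and the reported value is the median of three biological replicates grown on separate days.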

[2] = tested on: Escherichia coli ED1a
How it was run: as §1

[3] = tested on: Escherichia coli IAI1
How it was run: as §1

[4] = tested on: Eubacterium rectale
How it was run: as §1

[5] = tested on: Fusobacterium nucleatum subsp. animalis
How it was run: as §1

[6] = tested on: Lactobacillus gasseri
How it was run: as §1

[7] = tested on: Lactobacillus paracasei
How it was run: as §1

[8] = tested on: Odoribacter splanchnicus
How it was run: as §1

[9] = tested on: Parabacteroides distasonis
How it was run: as §1

[10] = tested on: Parabacteroides merdae
How it was run: as §1

[11] = tested on: Roseburia intestinalis
How it was run: as §1

[12] = tested on: Streptococcus salivarius
How it was run: as §1

Measured: growth AUC

CNC(=O)Oc1cc(C)cc(C(C)C)c1
inactive: [1] 1.01 | [2] 0.959 | [3] 0.957 | [4] 1.04 | [5] 0.907 | [6] 0.889 | [7] 0.974 | [8] 1.11 | [9] 0.979 | [10] 0.992 | [11] 1.06 | [12] 0.935

CCSCc1ccccc1OC(=O)NC
inactive: [1] 0.959 | [2] 0.971 | [3] 0.98 | [4] 0.933 | [5] 0.973 | [6] 1.13 | [7] 1.01 | [8] 1.03 | [9] 1.06 | [10] 1.01 | [11] 1.01 | [12] 1.02

COP(=S)(OC)SCn1nnc2ccccc2c1=O
inactive: [1] 0.997 | [2] 0.957 | [3] 0.968 | [4] 1.07 | [5] 0.916 | [6] 0.929 | [7] 0.968 | [8] 0.902 | [9] 0.787 | [10] 0.944 | [11] 1.09 | [12] 0.969

CCOc1cc(C(C)(C)C)ccc1C1COC(c2c(F)cccc2F)=N1 (stereo not given)
inactive: [1] 0.996 | [2] 0.998 | [3] 1.02 | [4] 1 | [5] 1.08 | [6] 0.932 | [7] 1.01 | [8] 1.04 | [9] 0.891 | [10] 0.878 | [11] 0.948 | [12] 1.02

CCOP(=S)(OCC)SCCSCC
inactive: [1] 1.03 | [2] 1.01 | [3] 1 | [4] 0.971 | [5] 1.09 | [6] 1.02 | [7] 1.1 | [8] 1.02 | [9] 0.991 | [10] 1.01 | [11] 1.02 | [12] 1.01

CCOC(=O)N(C)C(=O)CSP(=S)(OCC)OCC
inactive: [1] 1.01 | [2] 1.01 | [3] 0.987 | [4] 0.898 | [5] 1.1 | [6] 1.03 | [7] 1.03 | [8] 1.03 | [9] 0.999 | [10] 0.985 | [11] 1.03 | [12] 1

Oc1c(Br)cc(Br)cc1Br
inactive: [1] 1.01 | [2] 0.945 | [3] 0.845 | [4] 1 | [5] 1.03 | [6] 1.13 | [7] 0.919 | [8] 0.748 | [9] 0.934 | [10] 0.991 | [11] 1.08 | [12] 0.959

CNC(=O)Oc1cccc2c1OC(C)(C)C2
inactive: [1] 1.02 | [2] 1.04 | [3] 0.985 | [4] 1.02 | [5] 1.07 | [6] 0.946 | [7] 0.994 | [8] 1.06 | [9] 0.992 | [10] 1 | [11] 0.992 | [12] 1.03

Cc1cccc(C)c1N
inactive: [1] 1.02 | [2] 0.978 | [3] 0.985 | [4] 0.997 | [5] 0.927 | [6] 1.02 | [7] 0.936 | [8] 1.03 | [9] 1.01 | [10] 0.999 | [11] 0.977 | [12] 1.04

O=C(O)C(F)(F)C(F)(F)C(F)(F)C(F)(F)C(F)(F)C(F)(F)C(F)(F)C(F)(F)C(F)(F)F
inactive: [1] 0.991 | [2] 1.01 | [3] 1.01 | [4] 0.892 | [5] 1.01 | [6] 1.01 | [7] 1.03 | [8] 0.993 | [9] 0.913 | [10] 0.97 | [11] 0.96 | [12] 0.942

O=S(=O)(c1ccc(Cl)cc1)c1cc(Cl)c(Cl)cc1Cl
inactive: [1] 0.987 | [2] 0.98 | [3] 0.99 | [4] 0.926 | [5] 0.9 | [6] 0.99 | [7] 0.731 | [8] 1.01 | [9] 0.971 | [10] 0.984 | [11] 0.989 | [12] 0.999

Cc1ccc(NC(=O)N(C)C)cc1Cl
inactive: [1] 0.996 | [2] 0.985 | [3] 0.982 | [4] 0.965 | [5] 0.916 | [6] 1.12 | [7] 0.954 | [8] 1.02 | [9] 1.05 | [10] 0.972 | [11] 1.02 | [12] 1.02

O=C(O)C1(O)c2ccccc2-c2ccc(Cl)cc21 (stereo not given)
inactive: [1] 0.972 | [2] 0.998 | [3] 0.975 | [4] 0.947 | [5] 0.982 | [6] 1.05 | [7] 0.997 | [8] 1.01 | [9] 0.979 | [10] 0.987 | [11] 0.991 | [12] 0.982

CCCN(CC1CC1)c1c([N+](=O)[O-])cc(C(F)(F)F)cc1[N+](=O)[O-]
inactive: [1] 0.995 | [2] 1.01 | [3] 1.03 | [4] 1 | [5] 1.09 | [6] 1.11 | [7] 0.977 | [8] 0.943 | [9] 1.03 | [10] 1.03 | [11] 1.06 | [12] 1.03

CSc1nc(NC(C)C)nc(NC(C)C)n1
inactive: [1] 0.999 | [2] 1.01 | [3] 0.976 | [4] 0.917 | [5] 0.922 | [6] 1.12 | [7] 0.944 | [8] 0.981 | [9] 1.02 | [10] 0.991 | [11] 1.02 | [12] 1.03

CC(Oc1ccc(Oc2ccc(Cl)cc2Cl)cc1)C(=O)O (racemic)
inactive: [1] 0.943 | [2] 0.974 | [3] 1.02 | [4] 0.988 | [5] 0.961 | [6] 1.16 | [7] 0.999 | [8] 1.09 | [9] 1.06 | [10] 0.956 | [11] 0.989 | [12] 0.934

COP(=O)(NC(C)=O)SC (stereo not given)
inactive: [1] 0.979 | [2] 1.01 | [3] 0.993 | [4] 0.921 | [5] 0.99 | [6] 1.1 | [7] 1.02 | [8] 0.999 | [9] 1.06 | [10] 1.01 | [11] 1.01 | [12] 1.01

CNC(=O)O/N=C/C(C)(C)S(C)=O (stereo not given)
inactive: [1] 0.987 | [2] 0.993 | [3] 1 | [4] 1.08 | [5] 0.996 | [6] 1.01 | [7] 1.01 | [8] 0.955 | [9] 1.02 | [10] 1 | [11] 0.994 | [12] 1.01

C=CCN(CC=C)C(=O)C(Cl)Cl
inactive: [1] 1 | [2] 0.944 | [3] 0.986 | [4] 1.01 | [5] 0.965 | [6] 0.934 | [7] 0.999 | [8] 1.02 | [9] 0.991 | [10] 0.947 | [11] 1 | [12] 0.99

CC1=C(C(=O)Nc2ccccc2)S(=O)(=O)CCO1
inactive: [1] 0.986 | [2] 1.02 | [3] 0.994 | [4] 0.985 | [5] 0.959 | [6] 0.998 | [7] 0.981 | [8] 0.962 | [9] 0.975 | [10] 1 | [11] 0.989 | [12] 0.979
